Reference: PubChem BioAssay (Tox21)
Values joined by “and” are separate entries in the source; they are usually repeats but may differ in a detail not shown here. Equal entries are not always repeated. Results filed as inconclusive are left out. The source holds several records for some structures; these can differ, active in one and inactive in another. Active and inactive are the calls of the source. Unless noted, calls come from the whole dose curve; as a rule, active = well fitted curve in the direction sought with a large enough effect in the repeat runs; inconclusive = weak or mixed curves; inactive = no such curve, though single readings can be large; an effect the other way counts as inactive or inconclusive.

How the values were obtained:
[1] = qHTS assay to identify small molecule agonists of the RXR signaling pathway - cell viability counter screen (AID 1159529); note: nearly all actives have a fitted effect of over 50% in size; note: potency is the fitted concentration of half-maximal effect
How it was run: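 Luminescence from CellTiter-Glo (30 min, RT) measured viability in the same wells as the beta-lactamase reporter readout. Cells: GeneBLAzer RXR-alpha HEK 293T, 2% charcoal-stripped FBS. Compound exposure 16 hr, 37 C.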

[2] = qHTS assay to identify small molecule antagonists of the retinoid acid receptor (RAR) signaling pathway - cell viability counter screen (AID 1159551); note: nearly all actives have a fitted effect of over 35% in size
How it was run: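 Luminescent ATP quantitation (CellTiter-Glo) gave cell viability in C3RL4 cells exposed to test chemicals for 6 h at 37 C alongside 1 uM final retinol.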

[3] = qHTS assay to identify small molecule antagonists of the retinoic acid receptor (RAR) signaling pathway (AID 1159552; note: nearly all actives have a fitted effect of over 50% in size; note: potency is the fitted concentration of half-maximal effect)
How it was run: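 Luminescence from a RARE luciferase reporter in C3RL4 cells served as read-out. Cells received compounds together with 1 uM final retinol and incubated 6 hr at 37 C before detection reagent was added for 30 min at room temperature.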

[4] = qHTS assay to identify small molecule agonists of the retinoic acid receptor (RAR) signaling pathway (AID 1159553); conditions: C3RL4 RARE luciferase reporter, agonist, 6 h; activation: at 73.3 µM (top of the series) unless noted; note: potency is the fitted concentration of half-maximal effect
How it was run: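 Luminescence from a RARE-driven luciferase reporter in C3RL4 cells served as the read-out, measured after 30 min with detection reagent at room temperature. Compounds in DMSO were applied for 6 hr at 37 C following overnight seeding.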

[5] = qHTS assay to identify small molecule antagonists of the estrogen related receptor (ERR) signaling pathway from Tox21 library - cell viability counter screen (AID 1224834); note: nearly all actives have a fitted effect of over 30% in size; note: potency is the fitted concentration of half-maximal effect
How it was run: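 Fluorescence from CellTiter-Fluor gives the viability read-out, taken 30 min after reagent addition. Before that, ERR cells seeded 6 h earlier were incubated with compounds for 17.5 h at 37 C.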

[6] = target: Luciferin 4-monooxygenase (Photinus pyralis) (UniProt P08659); test: qHTS assay to identify small molecule inhibitors of firefly luciferase (AID 1224835); note: nearly all actives have a fitted effect of over 25% in size; note: potency is the fitted concentration of half-maximal effect
How it was run: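 Quantitative HTS format; KM concentrations of both substrates. Purified P. pyralis FLuc activity quantified from luminescence images.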

[7] = qHTS assay to identify small molecule agonists of the constitutive androstane receptor (CAR) signaling pathway - cell viability counter screen (AID 1224836); note: nearly all actives have a fitted effect of over 45% in size; note: potency is the fitted concentration of half-maximal effect
How it was run: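 Viability read-out: CellTiter-Fluor fluorescence after 23 h compound exposure at 37 C/5% CO2 in double-stable HepG2-CYP2B6-hCAR cells, with PK11195 present at 0.75 uM final; compounds tested in 15-point titration.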

[8] = target: Nuclear receptor subfamily 1 group I member 3 (Homo sapiens) (UniProt Q14994); test: qHTS assay to identify small molecule antagonists of the constitutive androstane receptor (CAR) signaling pathway (AID 1224838);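 note: HepG2 cells stably expressing hCAR with CYP2B6 luciferase reporter stimulated by CITCO; nearly all actives have a fitted effect of over 40% in size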
How it was run: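 HepG2-CYP2B6-hCAR cells; 4 h pre-incubation; cpd (15 conc) + CITCO 50 nM final; 24 h, 37 C/5% CO2; ONE-Glo, luminescence.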

[9] = qHTS assay to identify small molecule antagonists of the estrogen related receptor signaling pathway with the pleiotropic PPARgamma coactivator (PGC) from Tox21 10K library - cell viability counter screen (AID 1224840; active = well fitted cell-killing curve with a large enough effect in the repeat runs, not every such curve was filed as active; note: nearly all actives have a fitted effect of over 40% in size; note: potency is the fitted concentration of half-maximal effect)
How it was run: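 PGC/ERR cells, 2,000/well; 6 h pre-incubation 37 C/5% CO2; cpd in DMSO via pin tool; 17.5 h 37 C; CellTiter-Fluor, 30 min; fluorescence.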

[10] = target: Thyrotropin receptor (Homo sapiens) (UniProt P16473); test: qHTS assay to identify small molecule agonists of the thyroid stimulating hormone receptor (TSHR) signaling pathway (AID 1224843; calls by dose curve; note: nearly all actives have a fitted effect of over 45% in size)
How it was run: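 TSHR-expressing HEK293 cells (800 per well) were exposed to compounds for 30 min at room temperature. cAMP was then detected by HTRF competition with cAMP-d2 and anti-cAMP cryptate, read after 1 h at room temperature. Fifteen concentrations, triplicate.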

[11] = target: Nuclear receptor subfamily 1 group I member 3 (Homo sapiens) (UniProt Q14994); test: qHTS assay to identify small molecule agonists of the constitutive androstane receptor (CAR) signaling pathway (AID 1224839);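 note: HepG2 cells stably carrying human CAR and a CYP2B6 luciferase reporter; nearly all actives have a fitted effect of over 15% in size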
How it was run: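 Luminescence read-out (ONE-Glo, 30 min, room temperature) from double-stable HepG2-CYP2B6-hCAR cells exposed 24 h to 15-point compound series in presence of 0.75 uM PK11195 final.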

[12] = qHTS assay to identify small molecule antagonists of the estrogen related receptor signaling pathway with the pleiotropic PPARgamma coactivator (PGC) from Tox21 10K library (AID 1224841; call rule not given here; note: actives are mostly falling curves and most rising ones were filed inactive; nearly all actives have a fitted effect of over 50% in size)
How it was run: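 PGC/ERR cell line, 2,000 cells/well; 6 h pre-incubation 37 C/5% CO2; compounds (DMSO) pinned in; 18 h, 37 C; One-Glo, 30 min RT; luminescence.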

[13] = qHTS assay to identify small molecule agonists of the estrogen related receptor signaling pathway with the pleiotropic PPARgamma coactivator (PGC) from Tox21 10K library (AID 1224842); note: nearly all actives have a fitted effect of over 15% in size
How it was run: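 PGC/ERR reporter cells (NTP line) were seeded 2,000 per well, rested 6 h at 37 C/5% CO2, then pin-dosed with compounds in DMSO for 18 h at 37 C; luciferase read by One-Glo luminescence after 30 min at room temperature.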

[14] = qHTS assay to identify small molecule antagonists of the estrogen related receptor (ERR) signaling pathway - cell viability counter screen (AID 1224818);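 note: viability measured after 17.5 h of compound exposure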
How it was run: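 Multiplexed counter screen to separate cytotoxic compounds from true ERR modulators. ERR cells received DMSO-dissolved compounds after a 6 h pre-incubation, were exposed 17.5 h at 37 C, then assayed with CellTiter-Fluor fluorescence.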

[15] = qHTS assay to identify small molecule agonists of the estrogen related receptor (ERR) signaling pathway (AID 1224820)
How it was run: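 Quantitative HTS of the LOPAC library used NTP ERR reporter cells treated 18 h at 37 C. Signal is luminescence after One-Glo addition and a 30 min room-temperature incubation.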

[16] = test system: estrogen-related receptor alpha (ERRalpha) with PGC-1alpha coactivator, human; test: qHTS assay to identify small molecule antagonists of the estrogen related receptor signaling pathway with the pleiotropic PPARgamma coactivator (PGC) (AID 1224821; calls by dose curve;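 note: lower luminescence signal means antagonism of PGC/ERR signalling; nearly all actives have a fitted effect of over 50% in size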)
How it was run: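 Quantitative HTS for antagonism: PGC/ERR cells received compounds after 6 h attachment and were incubated 18 h at 37 C, with luminescence (One-Glo) as the endpoint.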

[17] = qHTS assay to identify small molecule antagonists of the estrogen related receptor signaling pathway with the pleiotropic PPARgamma coactivator (PGC) cell viability counter screen (AID 1224822)
How it was run: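 Cells: PGC/ERR, 2,000/well, 1536-well format. Pre-incubation 6 h, 37 C/5% CO2. Compound exposure 17.5 h, 37 C. Detection: CellTiter-Fluor, 30 min, fluorescence.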

[18] = qHTS assay to identify small molecule antagonists of the constitutive androstane receptor (CAR) signaling pathway - cell viability counter screen (AID 1224837); note: nearly all actives have a fitted effect of over 45% in size
How it was run: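 HepG2-CYP2B6-hCAR cells, 2500/well, 4 hr pre-incubation; compound titration, 15 conc.; CITCO 50 nM final; 23 hr, 37 C/5% CO2; CellTiter-Fluor, fluorescence intensity.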

[19] = qHTS assay to identify small molecule antagonists of the estrogen related receptor (ERR) signaling pathway (AID 1224819)
How it was run: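 Seed ERR cells 2,000/well; rest 6 h at 37 C/5% CO2; pin compounds in DMSO; incubate 18 h at 37 C; add One-Glo; wait 30 min at room temperature; measure luminescence.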

[20] = qHTS assay to identify small molecule agonists of the estrogen related receptor signaling pathway with the pleiotropic PPARgamma coactivator (PGC) (AID 1224823)
How it was run: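 Cell-based luciferase assay in the NTP-supplied PGC/ERR line, 2,000 cells/well; 18 h compound exposure at 37 C, luminescence after One-Glo.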
% is set by controls: 0 for no effect and ±100 for the full control effect.

Thyrotropin receptor (Homo sapiens), sequence (P16473 whole entry, looked up): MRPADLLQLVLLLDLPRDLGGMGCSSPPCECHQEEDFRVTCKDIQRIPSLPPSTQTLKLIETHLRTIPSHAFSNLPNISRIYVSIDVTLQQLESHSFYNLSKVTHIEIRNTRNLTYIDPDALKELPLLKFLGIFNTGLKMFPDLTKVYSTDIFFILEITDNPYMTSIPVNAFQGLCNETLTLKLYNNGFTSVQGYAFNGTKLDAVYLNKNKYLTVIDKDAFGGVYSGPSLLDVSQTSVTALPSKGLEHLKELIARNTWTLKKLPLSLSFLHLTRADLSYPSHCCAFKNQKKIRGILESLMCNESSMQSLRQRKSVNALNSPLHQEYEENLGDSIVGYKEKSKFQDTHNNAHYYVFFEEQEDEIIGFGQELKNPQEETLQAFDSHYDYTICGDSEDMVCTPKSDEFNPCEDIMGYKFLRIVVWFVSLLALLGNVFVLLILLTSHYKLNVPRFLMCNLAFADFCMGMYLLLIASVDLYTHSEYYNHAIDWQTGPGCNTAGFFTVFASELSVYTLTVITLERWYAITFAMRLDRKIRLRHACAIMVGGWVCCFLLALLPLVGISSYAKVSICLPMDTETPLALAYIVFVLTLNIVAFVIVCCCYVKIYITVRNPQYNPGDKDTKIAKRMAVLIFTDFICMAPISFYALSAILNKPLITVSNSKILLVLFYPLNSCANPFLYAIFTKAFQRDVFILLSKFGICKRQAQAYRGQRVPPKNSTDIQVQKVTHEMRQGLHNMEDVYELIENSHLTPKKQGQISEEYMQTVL
Luciferin 4-monooxygenase (Photinus pyralis), sequence (P08659 whole entry, looked up): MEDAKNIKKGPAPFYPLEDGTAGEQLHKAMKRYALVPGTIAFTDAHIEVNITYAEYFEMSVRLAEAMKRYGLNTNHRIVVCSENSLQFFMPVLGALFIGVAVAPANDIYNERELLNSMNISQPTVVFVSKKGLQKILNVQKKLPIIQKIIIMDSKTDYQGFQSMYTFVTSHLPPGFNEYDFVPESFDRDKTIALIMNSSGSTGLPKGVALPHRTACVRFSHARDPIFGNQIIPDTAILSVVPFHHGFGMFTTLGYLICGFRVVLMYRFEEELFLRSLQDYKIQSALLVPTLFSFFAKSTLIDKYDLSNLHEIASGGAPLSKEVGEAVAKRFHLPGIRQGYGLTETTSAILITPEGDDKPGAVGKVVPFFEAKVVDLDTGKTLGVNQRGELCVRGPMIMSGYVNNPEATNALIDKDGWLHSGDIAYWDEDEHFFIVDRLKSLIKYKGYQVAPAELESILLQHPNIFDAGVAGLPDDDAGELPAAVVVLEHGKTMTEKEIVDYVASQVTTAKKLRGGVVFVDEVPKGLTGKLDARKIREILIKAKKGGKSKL
Nuclear receptor subfamily 1 group I member 3 (Homo sapiens), sequence (Q14994 whole entry, looked up): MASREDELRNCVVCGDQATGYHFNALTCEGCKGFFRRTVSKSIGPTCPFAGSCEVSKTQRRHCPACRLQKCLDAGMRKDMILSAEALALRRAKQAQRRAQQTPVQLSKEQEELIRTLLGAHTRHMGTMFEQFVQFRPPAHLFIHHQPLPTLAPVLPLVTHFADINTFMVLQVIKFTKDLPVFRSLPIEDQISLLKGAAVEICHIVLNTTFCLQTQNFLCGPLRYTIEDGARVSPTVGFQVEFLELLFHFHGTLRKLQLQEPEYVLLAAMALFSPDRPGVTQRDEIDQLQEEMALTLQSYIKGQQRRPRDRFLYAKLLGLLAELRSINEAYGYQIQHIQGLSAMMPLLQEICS

COc1c2ccoc2cc2oc(=O)ccc12
inactive: Potency [1] | Potency [2] | Potency [3] | Potency [4] | Potency [5] | Potency [6] | Potency [7] | Potency [8] | Potency [9] | Potency [10]

CCc1cccc(CC)c1N
inactive: Potency [1] | Potency [2] | Potency [5] | Potency [6] | Potency [7] | Potency [8] | Potency [11] | Potency [9] | Potency [10]

O=C(NCC1CCCCN1)c1cc(OCC(F)(F)F)ccc1OCC(F)(F)F (stereo unspecified)
inactive: Potency [1] | Potency [2] | Potency [5] | Potency [7] | Potency [8] | Potency [9] | Potency [10]

CC1=CC(=O)CC(C)(C)C1
inactive: Potency [2] | Potency [4] | Potency [12] | Potency [13] | Potency [10]
36.6 µM (active) and inactive: Potency [6]
28.1 µM (active) and inactive: Potency [9]
4.99 µM (active) and inactive: Potency [3]
22.3 µM (active) and inactive: Potency [5]
25.3 µM (active) and inactive: Potency [1]

Nc1nc(N)c2nc(-c3ccccc3)c(N)nc2n1
inactive: Potency [1] | Potency [3] | outcome [14] | outcome [15] | Potency [16] | Potency [17] | Potency [5] | Potency [7] | Potency [8] | Potency [11] | Potency [9] | Potency [12] | Potency [13] | Potency [10]
active: Potency [6] 40.4 µM and 39.9 µM
17.4 µM (active) and inactive: Potency [4]

C=C1C[C@]23C[C@@]1(O)CC[C@H]2[C@@]12C=C[C@H](O)[C@@](C)(C(=O)O1)[C@H]2[C@@H]3C(=O)O
inactive: Potency [1] | Potency [2] | Potency [3] | Potency [4] | Potency [5] | Potency [6] | Potency [9] | Potency [12] | Potency [13] | Potency [10]

CCCCCCCCCCCC(=O)N(C)CC(=O)O
active: Potency [6] 77.2 µM
inactive: activity change, negative = cytotoxicity [1] 3.37% [at 6.97 µM] | Potency [3] | Potency [4] | Potency [5] | activity change, negative = inhibition [6] 1.62% [at 10.5 µM] | Potency [7] | Potency [9] | Potency [10]

Cc1ncc(CO)c(CO)c1O
inactive: Potency [1] | Potency [2] | Potency [5] | Potency [6] | Potency [7] | Potency [9] | Potency [10]

CC(C)(CO)CO
inactive: Potency [1] | Potency [2] | Potency [5] | Potency [6] | Potency [7] | Potency [18] | Potency [9] | Potency [12] | Potency [13] | Potency [10]

CC(CN1c2ccccc2Sc2ccccc21)N(C)C (stereo unspecified)
55.5 µM (active) and inactive: Potency [1]
active: Potency [3] 27.6 µM and 48.6 µM and 26.6 µM | Potency [5] 69.3 µM and 61.1 µM | Potency [7] 54.5 µM
inactive: Potency [2] | outcome [14] | Potency [19] | outcome [15] | Potency [16] | Potency [17] | outcome [20] | Potency [6] | Potency [8] | Potency [11] | Potency [12] | Potency [13] | Potency [10]

Cc1nnc(NS(=O)(=O)c2ccc(N)cc2)s1
inactive: Potency [1] | Potency [2] | Potency [5] | Potency [6] | Potency [7] | Potency [18] | Potency [9] | Potency [10]

CC(C)(C)NC[C@H](O)COc1nsnc1N1CCOCC1
inactive: Potency [1] | Potency [2] | Potency [5] | Potency [6] | Potency [7] | Potency [8] | Potency [11] | Potency [9]
